A selection: hits, their analogues and other compounds. The true share with any hit is near 6%.
PLK1 PBD block = inhibitors of human PLK1 polo-box domain binding; Plk1 PBD binding of FITC phosphopeptide, fluorescence polarization; actives 2.8% (n = 360,000); Potency, µM, for inactives: max response, negative = inhibition, hits mostly inhibitors; P53350; note: series mostly up to about 57 µM; nearly all actives have a fitted effect of over 65% in size
Tau fluor counter = counter-screen for tau fibril formation inhibitors | tau K18 P301L Alexa594 fluorescence, heparin fibrillization | Potency, µM (top dose mostly 57.7 µM), for the others: top-dose activity change, negative = decrease | actives 0.93% (n = 280,000); note: nearly all actives have a fitted effect of over 55% in size
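Human K18 P301L tau (15 uM unlabeled plus 0.24 uM Alexa 594-labeled, final) in 100 mM sodium acetate pH 7 was mixed with compound and 20 uM heparin and incubated 6 hr at 37 C.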
VDR inh = vitamin D3 receptor (human) inhibition. P11473. VDR-SRC2-3 peptide fluorescence polarization, 2 h. Potency, µM, for the others: max response, negative = inhibition, hits mostly inhibitors. actives 0.93% (n = 400,000). AID 504847
Target sequence (P11473 whole entry, looked up): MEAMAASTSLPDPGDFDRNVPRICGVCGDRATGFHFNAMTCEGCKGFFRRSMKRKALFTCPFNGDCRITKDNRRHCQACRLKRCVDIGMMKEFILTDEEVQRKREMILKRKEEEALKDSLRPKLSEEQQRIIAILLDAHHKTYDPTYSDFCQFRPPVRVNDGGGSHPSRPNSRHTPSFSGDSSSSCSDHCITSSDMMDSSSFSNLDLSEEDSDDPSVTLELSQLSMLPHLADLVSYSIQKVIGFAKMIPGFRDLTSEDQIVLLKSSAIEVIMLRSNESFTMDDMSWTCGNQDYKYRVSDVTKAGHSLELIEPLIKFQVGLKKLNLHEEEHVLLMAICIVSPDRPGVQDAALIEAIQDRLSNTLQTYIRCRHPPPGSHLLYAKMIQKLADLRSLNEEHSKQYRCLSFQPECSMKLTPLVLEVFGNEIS
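After 23 nl compound addition and a short centrifugation, plates sat for 2 hours at ambient temperature; polarization of fluorescence then indicated loss of VDR binding to peptide SRC2-3.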
Sfp inh = Sfp phosphopantetheinyl transferase inhibition | Q9F4F7 | Biochemical Sfp PPTase activity, qHTS | Potency, µM, for inactives: largest response in the series, negative = inhibition, hits mostly inhibitors | actives 3.5% (n = 310,000) | AID 1490;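 note: the enzyme is Sfp with the accession as filed and its product quenches rhodamine fluorescence; 0% = enzyme reaction without inhibitor and -100% = no enzyme wells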
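Step 1, compound plus 15 nM Sfp-PPTase, 15 min, room temperature. Step 2, add rhodamine-CoA (5 uM) and BHQ-2-YbbR (12.5 uM). Step 3, read 525/598 nm fluorescence at 0 and 30 min.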
Tau fibril ThT = tau fibrillization inhibition (ThT binding); Potency, µM (highest dose often 57.4 µM), without a hit: at the highest dose activity, negative = inhibition, usual class: inhibitors; P10636; actives 2.1% (n = 270,000); recombinant tau K18 P301L (four-repeat tau fragment), heparin-induced fibrillization, ThT fluorescence; note: nearly all actives have a fitted effect of over 55% in size
Target sequence (P10636 561-689 P618L limits assumed): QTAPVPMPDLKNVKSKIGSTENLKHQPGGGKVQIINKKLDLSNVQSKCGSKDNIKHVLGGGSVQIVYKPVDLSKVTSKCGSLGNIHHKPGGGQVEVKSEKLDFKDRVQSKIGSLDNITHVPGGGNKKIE
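Recombinant human tau K18 fragment […] carrying P301L, 15 uM unlabeled plus 0.24 uM Alexa 594-labeled, was fibrillized with 20 uM heparin in 100 mM sodium acetate pH 7 for 6 hr at 37 C; 30 uM ThT fluorescence read after 1 hr.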
Tau fibril FP = inhibitors of human tau fibril formation | K18 P301L tau heparin fibrillization, Alexa594 FP, 6 h | Potency, µM (highest dose often 57.7 µM), for the others: at the top dose activity, negative = inhibition, most hits filed as inhibitors | actives 0.39% (n = 280,000); note: nearly all actives have a fitted effect of over 55% in size
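Recombinant K18 P301L […], labeled with Alexa 594 at 0.24 uM over 15 uM unlabeled; heparin inducer 20 uM final; 37 C, 6 hr; FP endpoint.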
* hit, by the source's call; ? = inconclusive; / = not tested or not shown; ! = not active in a repeat; [ ] = another dose, or the depositor's remark. Calls come from the whole dose curve; as a rule, active = well fitted curve in the direction sought with a large enough effect; inconclusive = small, poorly fitted or top-dose-only effect, or another doubt; inactive = no such curve, though single readings can be large; an effect the other way counts as inactive or inconclusive. Unless noted, % is set by controls: 0 for no effect and ±100 for the full control effect; potency is the fitted concentration of half-maximal effect.

SMILES | PLK1 PBD block | Tau fluor counter | VDR inh | Sfp inh | Tau fibril ThT | Tau fibril FP
O=C1/C(=C\c2ccco2)SC(=S)N1C1CCCCC1 | / | / | / | -13% | / | /
CO[C@H]1C[C@@H]2CC[C@@H](C)[C@@](O)(O2)C(=O)C(=O)N2CCCC[C@H]2C(=O)OC([C@H](C)C[C@@H]2CC[C@@H](O)[C@H](OC)C2)CC(=O)[C@H](C)/C=C(\C)[C@@H](O)[C@@H](OC)C(=O)[C@H](C)C[C@H](C)/C=C/C=C/C=C/1C (stereo partly drawn) | / | -11% | 45µM*! | -7% | ? | -6%
O=S(=O)(c1ccccc1)N1N=C(c2cccs2)CC1c1ccc(F)cc1 (stereo not drawn) | 21µM* | -25% | -4% | 10% | 7% | ?
CSC(=NC#N)N1CCN(c2ccc([N+](=O)[O-])cc2)CC1 | -15% | -21% | 15% | -10% | 2µM* | 0%
N#CCC(=O)Nc1ccc(C(=O)Nc2cccc(S(=O)(=O)N3CCCC3)c2)cc1 | 1% | / | / | / | / | /
Fc1ccccc1Nc1nc2c(s1)CCc1ccccc1-2 | / | -9% | / | 3.2µM* | -8% | 2%
CCc1cc(=O)[nH]c(SCc2nc(-c3ccc(C(F)(F)F)cc3)no2)n1 | / | -4% | 9% | / | ? | -2%
O=C(/C=C/c1ccc([N+](=O)[O-])cc1)NC1CC2CCC1C2 (stereo not drawn) | 6µM* | -9% | ? | -8% | -5% | 7%
COc1ccc(OCC(O)CNC(=O)c2ccc(Br)cc2)cc1 (stereo not drawn) | 0% | -1% | 22% | 5% | -10% | 3%
CCOC(=O)c1c(NC(=O)C2C3C=CC(C3)C2C(=O)O)sc2c1CCC(CC)C2 (stereo not drawn) | 27µM* | -9% | ? | 8% | -6% | 7%
Nc1ccccc1Nc1cc(-c2ccccc2)[nH]n1 | -5% | ? | 11% | -2% | 14µM* | 8%
O=C1CN(C(=O)c2ccc(S(=O)(=O)N3CCCCC3)cc2)C(c2ccc(F)cc2)c2cc(Br)ccc2N1 (stereo not drawn) | / | -24% | 0% | / | -6% | ?
COc1ccccc1NC(=O)c1oc2ccccc2c1NC(=O)COc1cccc(C)c1 | / | -11% | -16% | / | 16% | -18%
O=C(CSc1nc2ccc(NC(=O)c3ccccc3C(=O)O)cc2s1)Nc1c(Cl)cccc1Cl | -19% | / | -16% | -4% | / | /
CCN(CC)S(=O)(=O)c1cccc(-c2n[nH]c(=S)n2/N=C/c2ccc(OC)cc2)c1 | -29% | ? | -18% | 79µM* | -11% | 3%
COc1cccc(/C=N/NC(=O)C(C)Cn2cnc3ccccc32)c1 (stereo not drawn) | 1% | 0% | 2% | 9% | -5% | 6%
CCC(C)(C)n1nnnc1C(c1cc2ccc(OC)cc2[nH]c1=O)N1CCc2ccccc2C1 (stereo not drawn) | ? | -12% | -2% | 4.5µM* | ? | -6%
O=C(O)CCCN1C(=O)/C(=C\c2ccccc2OCc2ccccc2)SC1=S | 27µM* | / | -25% | 1% | / | /
O=C(Nc1cccc(F)c1)N1CC2(CCN(C(=O)c3ccncc3)CC2)C1 | / | / | 18% | 15% | / | /
CC(O)CSc1nc2c(c(=O)[nH]c(=O)n2C)n1Cc1ccccc1 (stereo not drawn) | -1% | / | -16% | 16% | / | /
CSc1cccc(NC(=O)/C=C/c2ccco2)c1 | ? | -19% | -26% | 56µM* | ? | -15%
Cc1ccc(NC(=O)CCN2CCN(C/C=C/c3ccccc3)CC2)cc1 | 2% | -14% | 2% | 12% | -5% | -6%
Cc1cc(Nc2cccc(Cl)c2)nc2ccc(NC(=O)Cc3cccc(C(F)(F)F)c3)cc12 | / | 4µM*[quencher] | 6% | / | ? | ?
Cc1onc(-c2c(F)cccc2Cl)c1C(=O)N1CCCC1 | -6% | / | 4% | / | / | /
COc1cc(NC(=O)CCc2c(C)nc3c(-c4ccc(F)cc4)c(C)nn3c2C)cc(OC)c1OC | / | ? | -14% | / | ? | 4%
SMILES | PLK1 PBD block | Tau fluor counter | VDR inh | Sfp inh | Tau fibril ThT | Tau fibril FP
CCc1cc(SC#N)cc(C)c1NC(=O)CCl | 12µM* | 5% | 79µM* | 8% | 7% | -3%
Cc1ccccc1-c1cncnc1NCc1cccnc1 | / | / | 50µM* | 79µM* | / | /
COc1ccc(-n2c(CN3CCN(c4ccccc4)CC3)nc3ccc([N+](=O)[O-])cc3c2=O)c(OC)c1 | -10% | / | 7% | -18% | / | /
Cc1ccccc1OCC(=O)NNC(=O)CSc1nc(N)cc(N)n1 | 21µM* | -3% | -5% | -11% | -2% | -3%
O=C(CS(=O)(=O)Cc1ccccc1)N1CCN(Cc2ccc3c(c2)OCO3)CC1 | 27µM* | 3% | ? | 5% | 0% | 2%
CC(=O)Nc1cccc(C(=O)OC(C(=O)c2ccc(C)c(C)c2)c2ccccc2)c1 (stereo not drawn) | -2% | ? | 14% | 17% | 5% | 16µM*
COc1ccc(N2C(=O)CC(NNc3ncc(Cl)cc3Cl)C2=O)cc1 (stereo not drawn) | -7% | -16% | -11% | 50µM* | ? | -4%
COc1cccc(-c2nc(S(=O)(=O)c3ccc(C)cc3)c(N3CCCCCC3)o2)c1 | / | -19% | -22% | / | -10% | 10%
CCOC(=O)c1ccc(Nc2nc(C(=O)OCC)nc3ccccc23)cc1 | 2% | ? | 22% | -9% | -7% | ?
COc1cccc(C(=O)N2CCN(Cc3cn[nH]c3-c3ccc(F)cc3F)CC2)c1 | 30µM* | -3% | ? | 14% | -2% | -22%
CC(=O)Nc1ccc(Nc2nc3c(S(=O)(=O)c4cc(C)ccc4C)nnn3c3ccsc23)cc1 | / | -28% | 1% | / | -17% | 0%
Cc1nc2ccc(C(=O)N(C)Cc3ccco3)cn2c1N(C)CC1CCCCC1 | 0% | / | / | / | / | /
O=C1C(=O)N(CCN2CCOCC2)C(c2ccccn2)/C1=C(/O)c1ccc(F)cc1 (stereo not drawn) | 11µM* | -23% | -9% | 56µM* | ? | -12%
Cc1nc2cccnc2n1C1CCN(S(C)(=O)=O)CC1 | / | 3% | -10% | / | -3% | 2%
NNS(=O)(=O)c1ccc(N2CCCC2=O)c([N+](=O)[O-])c1 | 27µM* | 3% | ? | ? | 0% | -3%
COC(=O)c1ccc(C(/C=C/[C@@H](C)C(=O)NCc2ccc(OC)c(O)c2)NC(=O)OCc2ccccc2)cc1 (stereo partly drawn) | / | -19% | / | -16% | ? | 13%
COc1cc(CN2CCN(Cc3ccc(SC)cc3)CC2)cc(OC)c1O | -8% | -21% | 27% | 56µM* | ? | -2%
CN(C)c1ccc(N=Nc2ccccc2C(=O)OCC(=O)N(C)C2CCCCC2)cc1 | 1% | ? | -18% | -5% | 7.9µM* | 12%

Assay outcomes: PubChem, National Center for Advancing Translational Sciences (NCATS)
